# ATXN viability: Viability Counterscreen for Primary qHTS for Inhibitors of ATXN expression; Potency, µM (top dose mostly 56.7 µM), hits mostly cytotoxic; S2 cells (HEK-293 line with an ATXN2-luciferase reporter) viability, CellTiter-Fluor protease fluorescence, 24 h; AID 651635, 2014; hit rate 0.49% among 400,000; also: nearly all actives have a fitted effect of over 40% in size
# HepG2 tox: qHTS for Inhibitors of TGF-b: Cytotox Counterscreen; Potency, µM (highest dose often 46.1 µM), hits mostly cytotoxic; AID 588856, 2011; HepG2 CAGA-GFP viability, ATP luminescence, 18 h; hit rate 0.76% among 410,000
#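 HepG2 CAGA-GFP cells (1000/well, DMEM with 1% FBS) received compound, then TGF-beta at 500 pg/mL final, and were incubated 18 hours at 37 degrees C. Viability was read by CellTiter-Glo luminescence. Media-only wells were set as complete cell-killing and DMSO as no toxicity.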
# ATXN2 expr inh: Primary qHTS for Inhibitors of ATXN expression; Potency, µM (titrated, usually from 57 µM), usual class: inhibitors; HEK-293 ATXN2-luciferase reporter, luminescence, 24 h; hit rate 0.72% among 360,000; AID 1745845, 2022; also: nearly all actives have a fitted effect of over 55% in size
#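 ATXN2-luciferase reporter cells (luciferase flanked by upstream and downstream ATXN2 gene portions) were treated 24 h at 37 °C with compounds at up to 57 uM. SteadyGlo luminescence gave expression; GF-AFC fluorescence gave viability.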
# TGFb SMAD3 inh: qHTS for Inhibitors of TGF-b; hit rate 1.2% among 410,000; AID 588855, 2011; HepG2 CAGA-GFP TGF-b/SMAD3 reporter, GFP fluorescence, 18 h; TGF-beta stimulated, 500 pg/mL final; Potency, µM (titrated, usually from 46.1 µM), most hits filed as inhibitors; also: nearly all actives have a fitted effect of over 65% in size
#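 TGF-beta reporter screen: HEPG2 CAGA-GFP, 1% FBS, 500 pg/mL TGF-beta final, 18 h; per-cell GFP summed per well; curves fitted and categorized by class.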
# DT40 TDP1 CPT: qHTS for Inhibitors of human tyrosyl-DNA phosphodiesterase 1 (TDP1): qHTS in cells in presence of CPT; Potency, µM (top dose mostly 46.2 µM), most hits filed as inhibitors; hit rate 12% among 420,000; chicken DT40 Tdp1-/-;hTDP1 cells + 20 nM CPT, ATP luminescence, 48 h; also: nearly all actives have a fitted effect of over 55% in size
#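 Chicken DT40 Tdp1-/- cells stably complemented with human TDP1 were seeded at 400 cells/well in medium containing 20 nM camptothecin, exposed to pin-transferred compounds, and grown at 37 °C for at least 48 hr. Viability was read as ATP luminescence.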
# TDP1 cell noCPT: qHTS for Inhibitors of human tyrosyl-DNA phosphodiesterase 1 (TDP1): qHTS in cells in absence of CPT | DT40 Tdp1-/- hTDP1 cells, no CPT, ATP luminescence, 48 h | AID 686978, 2013 | Potency, µM (titrated, usually from 46.2 µM), hits mostly inhibitors | hit rate 15% among 420,000; also: nearly all actives have a fitted effect of over 55% in size
#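 A cellular qHTS used chicken DT40 cells lacking endogenous Tdp1 but carrying stably transfected human TDP1. Compounds were applied without camptothecin, and cell growth kinetics were judged by ATP-dependent luminescence after ≥48 hr.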
# Hits are given with their value; i = inactive; ? = inconclusive; nt = not tested or not shown; ! = not confirmed by another sample. An excerpt weighted towards active compounds, which were near 17% of everything screened. Calls follow the shape of the dose curve; as a rule, active = well fitted curve in the direction sought with a large enough effect; inconclusive = small, poorly fitted or top-dose-only effect, or another doubt; inactive = no such curve, though single readings can be large; an effect the other way counts as inactive or inconclusive.
SMILES,ATXN viability,HepG2 tox,ATXN2 expr inh,TGFb SMAD3 inh,DT40 TDP1 CPT,TDP1 cell noCPT
Cc1ccc(C(=O)NCCCN2CCN(CCCNC(=O)c3ccc(C)cc3)CC2)cc1,i,i,i,i,i,i
C[C@H]1CN([C@@H](C)CO)C(=O)Cc2cc(NC(=O)CCN3CCOCC3)ccc2O[C@@H]1CN(C)Cc1ccc(Oc2ccccc2)cc1,i,i,i,?,23µM,23µM
CC(=O)O[C@@H]1[C@H]2[C@@H](C[C@@H](C)[C@@H]3C=CC(=O)[C@@]13C)OC(=O)[C@@H]2C,i,i,i,i,?,?
O=C(Cn1nc(-c2ccccc2)c2c(c1=O)CCCC2)Nc1ccc(F)c(Cl)c1,i,i,i,i,i,i
CCCCNC(=O)CSc1nc2cc3c(cc2c(=O)n1CCCC(=O)NCCc1ccc(OC)c(OC)c1)OCO3,i,i,i,i,i,i
CCSc1nnc(SCC(=O)NC2CCCCC2)s1,i,2µM,i,i,i,i
COC(=O)c1cc2occc2n1CC(=O)Nc1ccc(C)cc1Cl,i,i,i,i,i,i
CC1C(O)=C(c2nc3ccccc3[nH]2)C(=N)N1c1ccccc1 (stereo not drawn),i,i,i,i,?,21µM
Cc1ccc(CNC(=O)CCCc2nnc3n(C)c(=O)c4sccc4n23)cc1,i,i,i,i,?,?
CCN(CC)C(=O)CSc1nc(O)cc(=O)n1-c1ccccc1OC,i,i,i,i,i,i
COCCCNC(=O)CSc1nc2c(sc3ccccc32)c(=O)n1CCc1ccccc1,i,i,i,i,i,i
COc1ccc(C2CC(=O)Nc3c2c(C)nn3-c2nncc(-c3ccccc3)n2)c(OC)c1OC (stereo not drawn),i,i,i,i,i,?
C#CCOCCOCCOCCNc1nc(N2CCN(C(=O)CCCCCCCCCCNC(=O)[C@H](CO)n3cc(CCCSC)nn3)CC2)nc(N2CCN(C(=O)CCCCCCCCCCNC(=O)[C@H](CO)n3cc(CCCSC)nn3)CC2)n1,i,i,i,?,8.2µM,6.51µM
O=C(c1ccc(COc2ccccc2Cl)o1)N1CCN(Cc2ccc3c(c2)OCO3)CC1,i,i,?,i,16.4µM!,20.6µM
Oc1cccc2ccc(/C=C/c3cccs3)nc12,i,i,i,?,16µM,14µM
CCC1CN(C(=O)NCc2ccc(C)cc2)c2cc(Cl)ccc2O1 (stereo not drawn),i,i,i,?,20.6µM,23.1µM
NCCNc1ccc([N+](=O)[O-])c(Sc2nc3ccccc3[nH]2)c1,?,i,i,i,?,16.4µM
OC1CCN(Cc2cccc(Oc3ccccc3)c2)CC1,i,i,i,i,23µM,?
CCC(C)NC(=O)c1cn(CC)c2ccc(S(=O)(=O)N3CCc4ccccc4C3)cc2c1=O (stereo not drawn),?,i,?,?,21µM,?
COc1ccc(-c2c(C(C)=O)c(C)nc3sc4c(=N)n(N)cnc4c23)cc1,i,i,i,i,25.9µM,?
CCN(CC)C(=O)CSc1nc2cc3c(cc2c(=O)n1CCCC(=O)NCCc1ccc(OC)c(OC)c1)OCO3,i,i,i,i,?,18µM
COc1ccc2oc(=O)cc(CN3CCN(c4ccccc4OC)CC3)c2c1,nt,i,nt,i,?,?
CCOC(=O)C1CCCN(C2=NC(=O)/C(=C/c3ccc(O)c(OC)c3)S2)C1 (stereo not drawn),i,i,i,i,?,?
Cc1ccc(NS(=O)(=O)c2ccc3c(c2)NC(=O)CCS3)c(Cl)c1,i,i,i,i,?,i
Cc1ccc(-c2csc(=Nc3cccnc3)n2CCCN2CCCC2=O)cc1C,i,i,i,i,?,18.4µM
COc1ccc(NS(=O)(=O)c2cccc(C(=O)NCC(c3ccc(OC)cc3)N3CCCC3)c2)cc1 (stereo not drawn),i,i,i,i,13µM,?
Cc1nc2ncc(Br)cc2[nH]1,i,i,i,i,i,i

# Screens deposited in PubChem by National Center for Advancing Translational Sciences (NCATS).
